# Reference: PubChem BioAssay
# Values joined by “and” are separate entries in the source; they are usually repeats but may differ in a detail not shown here. Identical values can stand only once. Results filed as inconclusive are left out. Active and inactive are the calls of the source. Unless noted, how the calls were made is not given here.
# Assays:
# [1] = circadian clock period modulators, cell-based, LOPAC library, luminescence reporter (AID 2774); settings: circadian reporter cells, at 7 µM, actives lie on both sides;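 further: values are relative to mean of DMSO wells on each plate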
# [2] = hESC survival regulators, cell-based (AID 493140); settings: human embryonic stem cell survival screen; stronger effect = higher value;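 further: cells exposed to compounds for four days before counting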
# [3] = tested on: Hepatitis C virus NS3 helicase; assay: HCV NS3 helicase inhibitors, primary screen, biochemical, fluorescence polarization, LOPAC1280 library (AID 687035; in the data active means inhibition above about 37%); settings: Purified HCV NS3 helicase, Cy5-dT15 ssDNA binding fluorescence polarization; stronger effect = higher value; concentration not given here
# [4] = Cy5 fluorescence quenching or enhancement artefacts, artefact control for HCV NS3 helicase inhibitor project, biochemical, LOPAC1280 (AID 687037); settings: Cy5-DNA-NS3h complex fluorescence interference counterscreen
# [5] = sensitizers of A549 cells to miR-34 induction, primary screen, imaging, A549 dox-inducible miR-34, nuclei and caspase counts (AID 1347080;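 active means compounds whose cell count with miR-34 switched on is under 0.7 times the count with it off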); settings: A549 miR-34 inducible, Hoechst nuclei count, 48 h
# [6] = viability rescue of complex I mutant cybrids, primary screen, cell-based, galactose medium, ATP luminescence (AID 1645843;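 active means z-score of at least 1.8 in each of two replicates, scored against plate mean and spread of sample wells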;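 further: positive z means more ATP and so rescue of galactose-driven cybrid death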); settings: complex I mutant cybrid cells, 72 h, stronger effect = higher value
# [7] = liver-stage malaria parasite growth inhibition, primary screen, cell-based, HepG2, luciferase luminescence, HepG2 viability (AID 624349; in the data active means parasite load remaining mostly below about 12%, no sharp cut-off; inactive means mostly above about 10%;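 further: 100% = mean of DMSO negative control wells on the same plate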); settings: P. berghei liver stage in HepG2, luciferase luminescence, concentration not given here; parasite load remaining: stronger effect = lower value; viability: measured here: HepG2 viability without parasites
# [8] = target: ATP-dependent translocase ABCB1 (Homo sapiens) (UniProt P08183); assay: MDR1 (ABCB1) efflux transporter inhibition, cell-based (AID 377; in the data active means fluorescence slope change above about 50%); settings: MDR1-expressing cells, fluorescent substrate accumulation slope; stronger effect = higher value; concentration not given here
# ATP-dependent translocase ABCB1 (Homo sapiens), sequence (P08183 whole entry, looked up): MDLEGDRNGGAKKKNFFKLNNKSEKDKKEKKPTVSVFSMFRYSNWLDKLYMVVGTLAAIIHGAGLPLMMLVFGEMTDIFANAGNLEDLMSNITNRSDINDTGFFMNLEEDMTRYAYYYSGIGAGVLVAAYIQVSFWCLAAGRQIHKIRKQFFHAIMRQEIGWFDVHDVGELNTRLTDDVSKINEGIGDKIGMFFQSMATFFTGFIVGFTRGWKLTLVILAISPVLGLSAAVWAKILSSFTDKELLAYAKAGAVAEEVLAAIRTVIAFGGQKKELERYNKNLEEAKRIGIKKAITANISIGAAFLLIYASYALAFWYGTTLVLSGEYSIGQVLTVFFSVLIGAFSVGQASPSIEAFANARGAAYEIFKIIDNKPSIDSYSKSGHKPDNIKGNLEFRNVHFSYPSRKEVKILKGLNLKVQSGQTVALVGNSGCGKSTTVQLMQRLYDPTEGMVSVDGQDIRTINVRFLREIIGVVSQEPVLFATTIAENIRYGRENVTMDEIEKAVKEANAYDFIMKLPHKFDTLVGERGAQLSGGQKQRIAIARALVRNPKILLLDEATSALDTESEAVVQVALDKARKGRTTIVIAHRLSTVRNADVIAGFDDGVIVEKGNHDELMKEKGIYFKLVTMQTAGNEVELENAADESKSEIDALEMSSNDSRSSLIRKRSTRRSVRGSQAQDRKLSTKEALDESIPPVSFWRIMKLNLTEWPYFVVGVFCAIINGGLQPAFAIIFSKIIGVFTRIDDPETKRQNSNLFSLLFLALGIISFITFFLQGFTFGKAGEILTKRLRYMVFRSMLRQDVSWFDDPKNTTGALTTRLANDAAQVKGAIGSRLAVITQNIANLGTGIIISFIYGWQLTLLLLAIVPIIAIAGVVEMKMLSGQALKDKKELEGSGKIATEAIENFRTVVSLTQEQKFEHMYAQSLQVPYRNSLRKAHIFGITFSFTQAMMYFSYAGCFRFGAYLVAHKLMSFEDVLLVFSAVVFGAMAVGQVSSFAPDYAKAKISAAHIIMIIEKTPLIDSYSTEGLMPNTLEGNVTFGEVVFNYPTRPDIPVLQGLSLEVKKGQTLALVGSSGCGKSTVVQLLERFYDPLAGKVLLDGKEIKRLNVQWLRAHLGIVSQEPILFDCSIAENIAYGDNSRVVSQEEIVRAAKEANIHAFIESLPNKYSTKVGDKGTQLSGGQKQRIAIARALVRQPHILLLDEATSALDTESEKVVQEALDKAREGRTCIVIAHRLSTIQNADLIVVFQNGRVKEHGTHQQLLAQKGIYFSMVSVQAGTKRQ
# [9] = stronger effect = lower value, cell number ratio, induced over uninduced
# [10] = measured here: relative caspase fold change +Dox/-Dox
# [11] = measured here: total cells with miR-34 induction, stronger effect = lower value
# [12] = measured here: total cells without miR-34 induction
SMILES,period change [1],survival [2],inhibition [3],fluorescence ratio (interference) [4],"fold change [5, 9]","fold change [5, 10]","cell count [5, 11]","cell count [5, 12]",z-score [6],parasite load remaining [7],viability [7],fluorescence slope change [8]
CCCCCC(O)c1cccc(OCc2ccc3ccccc3n2)c1 (centres undefined),0.015 h (inactive),78.8 (inactive),1% (inactive),0.9 (inactive),0.911 (inactive) and 0.978 (inactive),1.06 and 0.946,5590 and 5690,6140 and 5820,,,,
Cc1ccc2c(c1)C(N1CCN(C)CC1)=Nc1cccnc1N2,0.2 h (inactive),,-2% (inactive),1 (inactive),1 (inactive),1.15,8670,8630,0.01 (inactive),,,
N=S(=O)(O)Cc1noc2ccccc12,0.1 h (inactive),,1% (inactive),1 (inactive),0.955 (inactive),2.62,9240,9680,0.5 (inactive),,,
O=C(O)CCC(=O)N1CCCC1C(=O)O (centres undefined),-0.225 h (inactive),,-2% (inactive),1 (inactive),0.97 (inactive),1.16,9450,9740,0.565 (inactive),,,
CCC[C@@H]1C[C@@H](C(=O)N[C@@H]([C@H]2O[C@H](SC)[C@H](O)[C@@H](O)[C@@H]2O)[C@@H](C)O)N(C)C1,,,,,0.982 (inactive) and 0.853 (inactive),0.967 and 1.36,11000 and 8020,11200 and 9400,1.21 (inactive),53.4% (inactive) and 46.6% (inactive),129% and 47.8%,
NCCC(=O)NCCc1cnc[nH]1,0.085 h (inactive),7.75 (inactive),,,0.903 (inactive),1.35,9030,10000,,133% (inactive) and 73.6% (inactive),94% and 70.5%,
CCOC(=O)C12CC1/C(=N/O)c1ccccc1O2 (centres undefined),-0.125 h (inactive),,,,1.06 (inactive),2.7,9720,9140,0.485 (inactive),,,
Nc1ccn([C@@H]2O[C@H](CO)[C@@H](O)[C@@H]2O)c(=O)n1,-0.07 h (inactive),,-4% (inactive),0.9 (inactive),0.984 (inactive),1.55,1860,1890,-0.93 (inactive),,,
Oc1ccc(Cn2cc[nH]c2=S)cc1,0.16 h (inactive),,-4% (inactive),1 (inactive),0.942 (inactive),1.11,9950,10600,0.15 (inactive),,,
Cc1n[nH]c(=O)[nH]c1=O,,3.58 (inactive),,,0.871 (inactive),1.41,8710,10000,,54.2% (inactive) and 83.7% (inactive),111% and 75.4%,50.5% (active)
N=C(N)SCCc1cccc(CCSC(=N)N)c1,0.115 h (inactive),,,,1.01 (inactive),0.632,6390,6310,,,,
CN(C)C(=O)/N=N/C(=O)N(C)C,0.015 h (inactive),,,,1.04 (inactive),1.27,10000,9690,-1.03 (inactive),,,
N=c1ccn2c(n1)OC1[C@@H](O)[C@@H](CO)O[C@H]12 (some centres undefined),-0.115 h (inactive),,-5% (inactive),1 (inactive),1.14 (inactive),1.55,1970,1730,-1.23 (inactive),,,
N=c1c[n+](N2CCOCC2)[n-]o1,0.03 h (inactive),,-1% (inactive) and -5% (inactive),1 (inactive),1 (inactive) and 0.984 (inactive),2.22 and 1.55,10300 and 10500,10300 and 10700,-0.02 (inactive) and 0.005 (inactive),,,
NC(N)=N[C@@H](CCC(=O)O)C(=O)O,0.01 h (inactive),,-3% (inactive),1 (inactive),0.954 (inactive) and 0.929 (inactive),1.36 and 1.31,9760 and 6110,10200 and 6580,0.175 (inactive),,,
O=C(O)CCC/C=C\C[C@@H]1[C@@H](/C=C/[C@H](O)C2Cc3ccccc3C2)[C@@H](F)C[C@@H]1O,-0.195 h (inactive),,-2% (inactive),1 (inactive),0.962 (inactive) and 0.866 (inactive),1.71 and 1.08,9120 and 5490,9480 and 6340,0.805 (inactive),,,
N#C/C(=C\c1ccc(O)c(O)c1)C(=O)NCCCNC(=O)/C(C#N)=C/c1ccc(O)c(O)c1,-0.285 h (inactive),,37% (active),1 (inactive),0.987 (inactive),1.18,9720,9850,-0.275 (inactive),,,
Nc1nc(SCc2ccc([N+](=O)[O-])cc2)c2ncn([C@@H]3O[C@H](CO)[C@H](O)C3O)c2n1 (some centres undefined),-0.105 h (inactive),,-2% (inactive),0.9 (inactive),1.08 (inactive),0.784,10100,9310,-0.085 (inactive),,,
NCCC1CCCC(CCN)N1 (centres undefined),0.21 h (inactive),,-7% (inactive),0.9 (inactive),1.09 (inactive),1.24,10800,9840,0.405 (inactive),,,
C=CC1=C(C(=O)O)N2C(=O)C(NC(=O)C(=NO)c3csc(N)n3)C2SC1 (centres undefined),,,,,0.914 (inactive),1.91,9440,10300,0.13 (inactive),,,
